This is an account of results in PubChem BioAssay AID1259374 (The Scripps Research Institute Molecular Screening Center, 2018).

Hit rate of the full screen: of about 650,000 compounds, about 5,900 (0.91%) were called active. The full list was thinned out, with actives kept by preference. Values without a mark were called inactive. No stated cut-off is given here; in the data, active means inhibition above about 50%; inactive means the rest.

A word on the inhibition: it is the drop in the measured response relative to a control, in per cent.

For the assay, the target named is Microphthalmia-associated transcription factor (Homo sapiens) (UniProt O75030). The assay is described as follows: MITF inhibitors, primary screen, biochemical, AlphaScreen, human (AID 1259374).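 Further: 0% = vehicle wells with protein.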 The note with it: AlphaScreen MITF homodimerization, bead proximity signal; at 2.6 µM; hits give high values.
Chain of Microphthalmia-associated transcription factor (Homo sapiens) (O75030 whole entry, looked up): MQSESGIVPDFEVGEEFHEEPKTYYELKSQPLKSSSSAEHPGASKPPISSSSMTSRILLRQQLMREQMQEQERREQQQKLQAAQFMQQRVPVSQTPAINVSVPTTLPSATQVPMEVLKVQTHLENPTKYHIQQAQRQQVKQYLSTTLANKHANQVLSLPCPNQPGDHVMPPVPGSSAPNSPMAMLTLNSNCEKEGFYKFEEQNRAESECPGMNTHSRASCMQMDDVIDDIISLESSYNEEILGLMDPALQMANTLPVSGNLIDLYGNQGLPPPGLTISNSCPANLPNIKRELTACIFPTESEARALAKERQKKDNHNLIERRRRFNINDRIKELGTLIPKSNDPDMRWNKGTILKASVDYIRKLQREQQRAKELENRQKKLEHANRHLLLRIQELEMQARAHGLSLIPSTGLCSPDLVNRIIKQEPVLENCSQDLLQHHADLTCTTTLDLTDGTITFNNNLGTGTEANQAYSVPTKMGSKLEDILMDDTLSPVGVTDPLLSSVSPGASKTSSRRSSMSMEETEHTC
Turning to `N#CCSc1nc2[nH]ncc2c(=O)n1-c1cccc(C(F)(F)F)c1`, the inhibition is 1.44%.

With `COc1ccc(/C(C)=N/N)cc1CN1CCCCC1`, the inhibition was -0.23%. Next, `COc1ccc(C(=O)NCCN2CCN(c3nc4c(C)c(C)ccc4s3)CC2)cc1`: 61.8% (active); `Cc1ccc(-c2c(C(=O)Nc3cccc(O)c3)oc(=O)c3ccccc23)cc1`: 26.8%. On to `CCOC(=O)c1c(NC(=O)c2ccccc2Br)sc2c1CC(C)(C)NC2(C)C`, for which the inhibition is 3.37%.

For `c1ccc(CCCCNc2nccc(Nc3ccncn3)n2)cc1`, the inhibition is 61.3% (active). For the molecule `Cc1c(C(=O)Nc2ccc(F)cc2)sc2ncnc(N3CCc4ccccc4C3)c12`, the inhibition was -2.5%. Regarding `CCOC(=O)C1C2C=CC3(CN(c4ccc(C)cc4)C(=O)C13)O2` (stereo not given), the inhibition is 0.13%.

For the molecule `O=C(CCCn1c(SCC(=O)c2ccc(Cl)c(Cl)c2)nc2ccsc2c1=O)NCCc1ccccc1`, the inhibition was 2.74%. Next, `CCCCOc1ccccc1OCCCN1CCN(C)CC1`: -4.11%.

For the molecule `Cc1cccc(N2CC(O)=C(c3nc4ccccc4c(=O)[nH]3)C2=N)c1C`, the inhibition is -2.19%. On to `COc1ccc(Cn2nc(-c3ccncc3)oc2=O)cc1`, for which the inhibition is 3.66%. Next, `Cc1ccc(CS(=O)(=O)CCC(=O)NCc2ccc(F)cc2)cc1`: 9.88%. Next, `Cc1cc(NC(=O)c2ccc(N(C)C)cc2)no1`: 7.76%.

Consider `CNC(=O)c1ccccc1Nc1cc(Nc2ccc(N3CCOCC3)cc2OC)ncc1F`, for which the inhibition is 4.9%. Next, `CCC(C)NCCOCCOc1ccc(Br)cc1C` (stereo not given): 28.4%; `COCCNC(=O)c1ccc(-c2cccc(OC)c2)nc1NCC1CC1`: -12.1%.

In the case of `O=C(CN1C(=O)CCC1=O)Nc1ccc(O)c(-c2nc3ccccc3s2)c1`, the inhibition was 0.38%. Next, `COc1cc2nc(-c3cccc(C(C)=O)c3)nc(N)c2cc1OC`: 60.9% (active); `Cc1ccc(C(NC(=O)Cc2ccccc2)c2ccc3cccnc3c2O)cc1` (stereo not given): 3.27%. Next, `CCNc1cc(NCCO)c2noc3c2c1C(=O)c1ccccc1-3`: 27.5%; `COc1cccc(CN2CCN(C(=O)c3ccccc3F)CC2)c1`: 56.7% (active); `NS(=O)(=O)c1ccc(NSc2ccccc2[N+](=O)[O-])cc1`: 13.8%. As for `CCOC(=O)COc1cccc2c1CCN(Cc1ccccc1)C2=O`, the inhibition was -3.19%. As for `CC[C@@H]1NC(=O)[C@H]2CN(C(=O)NCc3ccccc3)CCN2C1=O`, the inhibition is 75.7% (active). For `N#Cc1ccc(OCC(=O)Nc2nc(-c3ccccn3)cs2)cc1`, the inhibition was 64.9% (active). Next, `O=C(CN(Cc1cccs1)C(=O)c1nsc(Cl)c1Cl)NC1CCCC1`: 11.8%; `CN(CCC(=O)Nc1cccc(F)c1)Cc1ccccc1`: -7.29%.

As for `COc1ccc(CN2CCN(CCCc3ccccc3)C(CCO)C2)cc1O` (stereo not given), the inhibition is 7.3%. Next, `O=C(c1ccccc1)N1CCN(C2CCCC2)CC1`: 52.8% (active).
